HTT aggregate: inhibitors of mutant huntingtin aggregate formation in PC12 cells; AID 1688; Potency, µM (series often up to 46.1 µM), actives largely listed as inhibitors; 220,000 tested, 1.1% active; PC12 HttQ103-GFP aggregates, Acumen cytometry, 40 h; note: nearly all actives have a fitted effect of over 60% in size
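Huntingtin Q103 exon 1–GFP aggregates in induced PC12 cells (100 nM tebufenozide) were quantified by cytometry from lysates, with compounds dosed in titration.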
HTT ATP protect: protects HTT-Q103 PC12 cells, measured by ATP; Potency, µM (series often up to 56.4 µM), hits mostly activators; 230,000 tested, 0.14% active; PC12 HTT-Q103 induced, cytoprotection, ATP luminescence, 40 h; note: nearly all actives have a fitted effect of over 45% in size
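ATP quantification (ATPlite) reports survival of PC12 cells in which tebufenozide, 100 nM final, switches on Htt exon 1 with 103 glutamines linked to GFP; compounds are titrated.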
L3MBTL1 block: blocks human L3MBTL1; AID 485360; 230,000 tested, 0.66% active; Potency, µM (series often up to 57.1 µM), usual class: inhibitors; AlphaScreen L3MBTL1–H3K9me1 peptide binding; note: nearly all actives have a fitted effect of over 60% in size
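Read-out is AlphaScreen signal from streptavidin donor and nickel chelate acceptor beads (10 ug/mL final each) bridging L3MBTL1 (50 nM) and biotinylated K9-monomethylated H3(1-15) peptide (75 nM), after 30 min compound exposure at room temperature.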
KDM4E inh: JMJD2E (human) inhibition | JMJD2E catalytic domain, FDH-coupled NADH fluorescence (FDH is formaldehyde dehydrogenase) | B2RXH2 | AID 2147 | 230,000 tested, 1.6% active | Potency, µM (highest dose often 57.1 µM), usual class: inhibitors; active = well fitted inhibition curve with a large enough effect, not every such curve was filed as active; inconclusive = small, poorly fitted or top-dose-only effect, or another doubt; inactive = no such curve, though single readings can be large or run the other way; note: nearly all actives have a fitted effect of over 50% in size
Target sequence (B2RXH2 1-337 limits assumed): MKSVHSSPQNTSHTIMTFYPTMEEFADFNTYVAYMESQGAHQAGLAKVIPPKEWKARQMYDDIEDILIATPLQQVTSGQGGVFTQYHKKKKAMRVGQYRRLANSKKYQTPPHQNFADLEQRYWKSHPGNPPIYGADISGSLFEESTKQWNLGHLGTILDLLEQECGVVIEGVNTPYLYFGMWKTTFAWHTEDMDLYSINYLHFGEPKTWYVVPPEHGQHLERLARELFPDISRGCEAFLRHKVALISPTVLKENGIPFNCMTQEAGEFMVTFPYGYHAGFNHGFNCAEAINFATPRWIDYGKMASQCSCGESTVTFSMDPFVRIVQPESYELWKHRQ
Large screens that a line does not name were inactive; ! = not confirmed by another sample. A selection: hits, their analogues and other compounds. The true share with any hit is near 1.8%. Unless noted, calls come from the whole dose curve; as a rule, active = well fitted curve in the direction sought with a large enough effect; inconclusive = small, poorly fitted or top-dose-only effect, or another doubt; inactive = no such curve, though single readings can be large; an effect the other way counts as inactive or inconclusive.

CCOC(=O)C1CCCN(C(=O)Nc2ccccc2)C1 (stereo not drawn)	HTT aggregate 0.631µM (no result: HTT ATP protect, L3MBTL1 block)
O=S(=O)(O)c1cc(I)c(O)c2ncccc12	none (no result: L3MBTL1 block, KDM4E inh)
Cc1ccc(-c2csc(N3CCC(NS(=O)(=O)c4ccc5c(c4)OCCO5)CC3)n2)cc1	HTT aggregate 6.31µM, HTT ATP protect inconclusive
COc1cccc([C@@H]2Oc3ccc(OC)cc3C(=O)[C@H]2OC(=O)NCc2ccco2)c1	none (no result: HTT aggregate, L3MBTL1 block)
C=CC[n+]1c(-c2ccc(C)cc2)csc1Nc1ccc(NC(C)=O)cc1	HTT aggregate inconclusive
O=c1/c(=C/c2ccco2)sc2nc(-c3ccccc3Br)nn12	L3MBTL1 block inconclusive, KDM4E inh 25µM
COc1ccc(/C=N/Nc2nccnc2Cl)c(OC)c1	none (no result: HTT aggregate, HTT ATP protect)
CC(=O)c1ccc2c(c1)C1C=CCC1C(c1ccncc1)N2 (stereo not drawn)	KDM4E inh inconclusive
COc1ccc(-n2c3c(cc(C(=O)Nc4cccc(C)n4)c2=O)C(=O)CC(C)(C)C3)cc1	none (no result: HTT aggregate, HTT ATP protect)
Cc1ccc(-c2nc3ccccc3n3nnnc23)cc1	KDM4E inh inconclusive
O=C1CCCc2c1cc(-c1ccccc1)n2-c1ccc(O)cc1	none
Cc1ccc2c(c1)[nH]c1c(N3CCN(Cc4ccccc4)CC3)ncnc12	HTT aggregate 7.1µM, KDM4E inh inconclusive
CCc1ccc(-c2cn3nc(C)c(C)nc3n2)cc1	KDM4E inh 28µM
CC(=O)N[C@@H](CC(=O)O)C(=O)O	HTT ATP protect inconclusive (no result: HTT aggregate)
CC(C)(C)c1ccc(-n2nc(C(N)=O)c(O)cc2=O)cc1	none (no result: L3MBTL1 block)
Clc1ccc2c(c1)C(N1CCNCC1)=Nc1ccccc1O2	HTT ATP protect 0.35µM!, KDM4E inh inconclusive
O=C(N/N=C/c1c(O)n(Cc2ccccc2)c(=O)c2ccccc12)c1cccnc1	HTT aggregate inconclusive, KDM4E inh inconclusive
Oc1c(I)cc(I)c2cccnc12	HTT aggregate inconclusive, KDM4E inh 14µM
COC(=O)CCCC1=CC2=C(c3ccccc3)C(=O)C(C)(OC(=O)C3CCCC3)C(=O)C2=CN1Cc1ccccc1 (stereo not drawn)	none (no result: HTT aggregate, L3MBTL1 block)
Oc1ccc(/C=N/N(Cc2ccccc2)c2ccccc2)c(O)c1O	KDM4E inh 20µM (no result: L3MBTL1 block)
O=C(N/N=C/c1ccc(F)cc1)c1cc(-c2ccco2)nc2ccccc12	L3MBTL1 block 3.55µM, KDM4E inh inconclusive
Cn1c(SCC(=O)N/N=C/c2cc([N+](=O)[O-])ccc2O)nnc1-c1ccccc1	KDM4E inh 10µM (no result: L3MBTL1 block)
O=Cc1ccc(OC2C=CC(c3ccccc3)OC2CO)cc1 (stereo not drawn)	none (no result: HTT aggregate, L3MBTL1 block, KDM4E inh)
Cc1ccc(C2C(C#N)=C(N)Oc3cc4c(cc32)OCO4)cc1 (stereo not drawn)	HTT aggregate inconclusive, KDM4E inh inconclusive
COc1ccc(-n2c(C)cc(C(=O)CSc3ccc(NC(C)=O)cc3)c2C)cc1	HTT aggregate 13µM, L3MBTL1 block inconclusive
Cc1c2oc3c(C)ccc(C(=O)NC4C(=O)NC(C(C)C)C(=O)N5CCCC5C(=O)N(C)CC(=O)N(C)C(C(C)C)C(=O)OC4C)c3nc-2c(C(=O)NC2C(=O)NC(C(C)C)C(=O)N3CCCC3C(=O)N(C)CC(=O)N(C)C(C(C)C)C(=O)OC2C)c(N)c1=O (stereo not drawn)	none (no result: HTT aggregate, L3MBTL1 block, KDM4E inh)
O=C(/C=C/c1ccc(O)cc1)c1ccccc1	none
COC(=O)c1ccc(CC(=O)c2c(C)cc(O)cc2O)o1	L3MBTL1 block inconclusive, KDM4E inh 18µM
O=C(Nc1ccc(OCC(=O)N2CCOCC2)cc1)Nc1cccc(Cl)c1	none
Cc1ccc(-c2csc(=Nc3cccnc3)n2CCCn2ccnc2)cc1C	HTT aggregate 3.55µM, L3MBTL1 block inconclusive
COc1ccc2c(c1)C(=O)[C@H](OC(=O)NCc1ccc3c(c1)OCO3)[C@@H](c1ccc(OC)c(Br)c1)O2	none (no result: HTT aggregate, L3MBTL1 block)
Cc1nc(Nc2c(Cl)cccc2Cl)sc1C(=O)Nc1ccccc1	HTT aggregate 11µM
O=C(c1cnn2c1NC(c1ccco1)CC2C(F)(F)F)N1CCN(c2cccc(Cl)c2)CC1 (stereo not drawn)	HTT aggregate 22.4µM
COc1cccc(/C=N/Nc2nccnc2Cl)c1O	HTT aggregate 1.3µM, L3MBTL1 block inconclusive, KDM4E inh inconclusive
COc1ccc(N=C2NC(=O)/C(=C/c3ccco3)S2)cc1	KDM4E inh inconclusive (no result: L3MBTL1 block)
CC1(C)O[C@@H]2O[C@H]([C@H](O)CO/N=C3/[C@H]4O[C@@H]4[C@@H](O)[C@H]4[C@H]3CCn3c(=O)n(-c5ccccc5)c(=O)n34)[C@@H](O)[C@@H]2O1	none (no result: HTT aggregate, L3MBTL1 block, KDM4E inh)
Cc1ccc2c(c1)C1C=CCC1C(C(=O)O)N2 (stereo not drawn)	L3MBTL1 block 3.16µM, KDM4E inh inconclusive
N#CC(C#N)=C1C=C2C=C(N3CCOCC3)CCC2CC1 (stereo not drawn)	HTT aggregate 1.26µM
O=c1c2ccccc2cnn1-c1ccc2ccccc2c1	none (no result: L3MBTL1 block)
O=C1Nc2ccccc2C12OCC(COc1ccc(Cl)cc1)O2 (stereo not drawn)	none (no result: L3MBTL1 block)
COC/C=C/C1=CC2=CC(=O)C(C)(OC(=O)c3cnc4ccccc4n3)C(=O)C2=CN1CCN1CCOCC1 (stereo not drawn)	KDM4E inh 13µM! (no result: L3MBTL1 block)
COCC(=O)O[C@]1(CCN(C)CCCc2nc3ccccc3[nH]2)CCc2cc(F)ccc2[C@@H]1C(C)C	HTT aggregate 7.9µM! (no result: L3MBTL1 block)
COc1cccc(/C=N/NC(=O)C(=O)NCc2ccco2)c1O	HTT aggregate inconclusive, L3MBTL1 block inconclusive, KDM4E inh 13µM
COCCn1c(=O)c(-c2ccc(Cl)cc2)nc2cnc(OCc3ccccc3)nc21	none (no result: HTT aggregate, L3MBTL1 block, KDM4E inh)
CC(=O)[C@]1(O)Cc2c(O)c3c(c(O)c2[C@@H](O[C@H]2C[C@H](N)[C@H](O)[C@H](C)O2)C1)C(=O)c1ccccc1C3=O	HTT aggregate 0.63µM, KDM4E inh inconclusive (no result: L3MBTL1 block)
O=C(N/N=C/c1cc([N+](=O)[O-])ccc1O)NC12CC3CC(CC(C3)C1)C2	HTT aggregate inconclusive
O=C(COc1ccc(Cl)cc1)Nc1ncc([N+](=O)[O-])s1	HTT aggregate 13µM
CCCCCC#CC[C@@H](O)/C=C/C=C/C=C\[C@@H](O)CCCC(=O)O	none (no result: HTT aggregate, L3MBTL1 block)
CC1CCC(C(C)C)C(OC(=O)Cn2c(-c3ccccc3)[n+](C)c3ccccc32)C1 (stereo not drawn)	HTT aggregate 11.2µM
COC(=O)C/C=C\[C@@H](C)[C@@H](/C=N\OC[C@@H](O)COCc1ccco1)NS(=O)(=O)c1ccc(C)cc1	none (no result: HTT aggregate, L3MBTL1 block, KDM4E inh)
c1nc(NC2CCNCC2)c2cc(-c3ccoc3)ccc2n1	none (no result: HTT aggregate, L3MBTL1 block, KDM4E inh)
C=CC[n+]1c(-c2ccc(OC)cc2)csc1NNC(=O)Nc1ccccc1	HTT aggregate 10µM (no result: L3MBTL1 block)
COc1ccc(-n2c(-c3ccc(Br)cc3)c[n+]3c2CCCCC3)cc1	HTT aggregate 2.2µM
COc1ccc(Cn2c(O)c(/C=N/NC(=O)c3cccnc3)c3ccccc3c2=O)cc1	HTT aggregate inconclusive, KDM4E inh 28.2µM
CCCn1c(NC(=O)c2cccc(C)c2C)nc2ccccc21	HTT aggregate 6.3µM (no result: L3MBTL1 block)
COc1ccc(NS(=O)(=O)c2ccc(N/N=C/c3ccc(N4CCOCC4)cc3)c([N+](=O)[O-])c2)cc1	HTT aggregate 2µM (no result: HTT ATP protect)
Cc1nc2ccccc2n1CC(O)COCC1CC=CCC1 (stereo not drawn)	HTT aggregate inconclusive (no result: L3MBTL1 block)
CN(c1ccccc1)c1ccc(/C=C/[N+](=O)[O-])cc1	none
O=C(O)c1cccc(N2C(=O)/C(=C/c3ccc(SCc4ccc(Cl)cc4)o3)SC2=S)c1	HTT ATP protect 20µM, L3MBTL1 block 3.5µM, KDM4E inh 22µM
CN1CCN(C2=CC3=CC(=C(C#N)C#N)CCC3CC2)CC1 (stereo not drawn)	HTT aggregate 0.316µM (no result: L3MBTL1 block)
Cn1cc(-c2nc3cnc(N4CCNCC4)nc3n(Cc3ccc(F)cc3)c2=O)c2ccccc21	none (no result: HTT aggregate, L3MBTL1 block, KDM4E inh)
CCCn1c(NC(=O)C2CCN(C(=O)c3ccccc3C)CC2)nc2ccccc21	none (no result: HTT aggregate, HTT ATP protect, KDM4E inh)
CN(C1CCCCC1)S(=O)(=O)c1ccc(NC(=O)C2CCCCC2)cc1	HTT aggregate 1.8µM (no result: L3MBTL1 block)
COc1ccc(N(C(C)C(=O)N/N=C/c2cc(Br)c(C)o2)S(C)(=O)=O)cc1 (stereo not drawn)	HTT aggregate inconclusive, HTT ATP protect 0.89µM
O=C(Nc1ccc(N2CCCC2)c(Cl)c1)c1cccc(-c2cc3ccccc3oc2=O)c1	L3MBTL1 block 28µM

Screens: PubChem BioAssay, National Center for Advancing Translational Sciences (NCATS)
